CtBP-E1A inh = inhibitors of CtBP/E1A interaction | AlphaScreen GST-E1A/His-CtBP binding, 1536-well; active compounds read low | AID 651724 | 0.49% of 340,000 active | activity change, % (concentration not given with the values); in the data active = activity change below about -65%; inconclusive = mostly about -30% to -63%
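Steps: dispense buffer (Tris pH 8.0, NaCl 300 mM, TCEP 1 mM, BSA, Tween 20); add 5X protein mix (GST-E1A, His-CtBP, 125 nM each); pin 23 nL compound; 2 h at 37 °C, dark; add 5X beads (50 ug/mL); 1 h; read.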
TDP1 cell CPT = growth inhibition of DT40 Tdp1-/-;hTDP1 cells with camptothecin (screen for TDP1 inhibitors) | AID 686979 | chicken DT40 Tdp1-/-;hTDP1 cells + 20 nM CPT, ATP luminescence, 48 h | Potency, µM (titrated, usually from 46.2 µM), for inactives: top-dose activity change, negative = growth inhibition, usual class: inhibitors | 12% of 420,000 active; note: potency is the fitted concentration of half-maximal effect; nearly all actives have a fitted effect of over 55% in size
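Chicken DT40 Tdp1-/- cells complemented with human TDP1, 400 cells/well, exposed to compounds plus 20 nM camptothecin for at least 48 h at 37 C; viability read as ATP content by CellTiter-Glo luminescence.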
DT40 TDP1 no CPT = qHTS for Inhibitors of human tyrosyl-DNA phosphodiesterase 1 (TDP1): qHTS in cells in absence of CPT. DT40 Tdp1-/- hTDP1 cells, no CPT, ATP luminescence, 48 h. Potency, µM (top dose mostly 46.2 µM), for the others: at the highest dose activity change, negative = growth inhibition, hits mostly inhibitors. 15% of 420,000 active. AID 686978, 2013; note: potency is the fitted concentration of half-maximal effect; nearly all actives have a fitted effect of over 55% in size
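Luminescent ATP content (CellTiter-Glo) served as the growth readout. Knockout chicken DT40 cells expressing human TDP1 were exposed to compounds without camptothecin for a minimum 48 hr at 37 °C.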
IL1B secr inh = blocks inflammasome-driven IL-1 beta release; activity change, % at 57.5 µM; AID 743279; THP-1 LPS/ATP IL-1B secretion, AlphaLISA, 16 h; active compounds read low; 4.7% of 360,000 active; in the data active = activity change below about -50%; inconclusive = mostly about -30% to -49%
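Secreted IL-1B measured by AlphaLISA bead assay after 16 h compound exposure of THP-1 cells; compounds (final up to 57.5 uM) added 1 h before LPS (250 ng/mL) and ATP (1.25 mM) stimulation; lower signal means less secretion.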
TDP1 inh = TDP1 (human) enzyme inhibition; Q9NUW8; recombinant TDP1, AlphaScreen DNA substrate cleavage; Potency, µM (series often up to 130 µM), for inactives: top-dose activity change, negative = inhibition, most hits filed as inhibitors; 0.28% of 350,000 active; AID 485290; note: potency is the fitted concentration of half-maximal effect; nearly all actives have a fitted effect of over 40% in size
Target sequence (Q9NUW8 whole entry, looked up): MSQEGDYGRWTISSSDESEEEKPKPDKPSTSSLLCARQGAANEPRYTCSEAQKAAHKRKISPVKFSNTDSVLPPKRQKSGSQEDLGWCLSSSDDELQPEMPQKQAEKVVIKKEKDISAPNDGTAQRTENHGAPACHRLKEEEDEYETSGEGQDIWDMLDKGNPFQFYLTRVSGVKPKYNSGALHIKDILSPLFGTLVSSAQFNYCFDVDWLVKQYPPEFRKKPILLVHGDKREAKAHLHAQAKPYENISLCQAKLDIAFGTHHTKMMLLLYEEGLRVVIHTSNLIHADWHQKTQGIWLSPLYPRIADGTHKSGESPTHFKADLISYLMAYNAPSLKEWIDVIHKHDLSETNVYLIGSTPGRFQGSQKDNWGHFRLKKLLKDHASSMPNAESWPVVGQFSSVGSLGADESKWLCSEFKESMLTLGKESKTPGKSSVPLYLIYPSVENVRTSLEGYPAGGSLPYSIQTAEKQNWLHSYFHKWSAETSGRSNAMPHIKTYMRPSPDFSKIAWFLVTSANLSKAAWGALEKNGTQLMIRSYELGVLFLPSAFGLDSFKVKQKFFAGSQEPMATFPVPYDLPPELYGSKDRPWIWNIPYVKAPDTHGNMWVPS
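Tdp1 1 nM final; 15 min RT w/ cpd; substrate 15 nM, 5 min; beads 10 ug/ml, 10 min; AlphaScreen read. Neg ctrl: no enzyme.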
Six1-Eya2 blk = Six1/Eya2 interaction inhibition; Q15475+O00167; AlphaScreen GST-Six1/His-Eya2 binding, biochemical; active compounds read low; activity change, % (test concentration not listed); 0.56% of 360,000 active; AID 651725; in the data active = activity change below about -65%; inconclusive = mostly about -30% to -63%
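GST-Six1 + His-Eya2 (5X stock: 250/500 nM); Tris pH 8.0, 300 mM NaCl, 0.05% BSA, 0.02% Tween 20; GSH donor/Ni acceptor beads; 1 h 37 °C dark; AlphaScreen readout.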
An asterisk follows results filed as active; ? = inconclusive; . = no result given; [ ] = remark or other dose. A selection: hits, their analogues and other compounds. The true share with any hit is near 18%. Unless noted, calls come from the whole dose curve; as a rule, active = well fitted curve in the direction sought with a large enough effect; inconclusive = small, poorly fitted or top-dose-only effect, or another doubt; inactive = no such curve, though single readings can be large; an effect the other way counts as inactive or inconclusive. % is set by controls: 0 for no effect and ±100 for the full control effect.

SMILES	CtBP-E1A inh	TDP1 cell CPT	DT40 TDP1 no CPT	IL1B secr inh	TDP1 inh	Six1-Eya2 blk
Cc1ccc(S(=O)(=O)NCCc2ccc(S(N)(=O)=O)cc2)cc1	5	-12%	-1%	4	-1%	-4
CN(Cc1ccccc1)C(=O)c1nc2ccccn2c1CNCCOc1cccnc1	.	-3%	0%	-3	3%	5
CC1CCCC(C)N1C(=O)c1ccc(S(=O)(=O)NCc2ccco2)cc1 (stereo not given)	1	?	23µM*	31	0%	-1
COc1cccc(NC(=O)CN(C)C(=O)c2cc(-c3ccccc3)nn2-c2ccccc2)c1	-6	-1%	-5%	?	1%	-6
O=C(NCc1ccccc1)C(c1ccc(C(F)(F)F)cc1)n1c(=O)c(-c2ccco2)nc2ccccc21 (stereo not given)	0	?	21µM*	0	.	6
CC(=O)c1cccc(NC(=O)CN(c2cc(C)cc(C)c2)S(=O)(=O)c2c(C)noc2C)c1	.	16µM*	18µM*	.	7%	.
O=C(Cc1cccc2ccccc12)Nc1ccccc1	-17	23µM*	?	-7	.	1
COc1ccc2[nH]c(N=Nc3ccccc3C)c(O)c2c1	-21	?	?	-3	9%	-1
CCc1ccc(CN(C)Cc2nc(Cc3ccc(OC)c(OC)c3)no2)nc1	-5	16µM*	?	0	.	-5
Cc1cccc(C)c1OCC(=O)NNC(=O)c1ccoc1C	0	-10%	-1%	2	5%	11
CCc1nnc(N/N=C/c2cccs2)n1N	-1	26µM*	?	0	8%	1
Cc1cc(N/N=C/c2cccc([N+](=O)[O-])c2)nc(-n2nc(C)cc2C)n1	7	4.1µM*	3.7µM*	12	3%	7
COc1ccc(-c2cc3c(=O)n(CC(=O)NCc4cccnc4)nc(C)n3n2)cc1	6	13%	?	11	.	-3
C=C(C)COc1ccc(-c2ncnc(C(F)(F)F)c2-c2ccc(OC)cc2)c(O)c1	-14	-24%	?	-20	.	-17
COc1ccc(C)cc1NC(=O)c1cc(S(=O)(=O)NC2CCCCCC2)ccc1F	.	?	?	.	0%	.
Oc1ccc2c(c1-c1c(O)c(Br)cc3c1CCCC3)CCCC2	.	.	.	.	5%	.
COc1cc2c(C(F)(F)F)c(-c3ccsc3)oc(=O)c2cc1OC	15	?	?	0	1%	3
COc1ccc(S(=O)(=O)Nc2ccc3c(c2)CCC3)cc1	1	?	?	-187*	3%	0
O=C(Nc1ccc(Cl)c(-c2nc3ccccc3[nH]2)c1)c1ccc2c(c1)OCO2	0	?	23µM*	31	5%	?
Cc1ccnc(NC(=S)NC(=O)c2ccco2)c1	8	18%	-17%	24	0%	-2
O=C(N/N=C\c1cc2c(cc1Cl)OCO2)c1cccs1	5	?	?	0	5%	-1
COc1ccc(OC)c(C(=O)CSc2nc3ccccc3n2CC(=O)NC(C)(C)C)c1	0	8%	-8%	-12	0%	5
COc1ccc(/C=C/C(=O)N2CCC(c3nc4ccccc4o3)CC2)cc1OC	.	?	16µM*	.	5%	.
COc1ccc(-c2cc(C(=O)N(C)Cc3nc4ccccc4c(=O)[nH]3)c3ccccc3n2)cc1OC	-1	?	21µM*	-24	0%	-6
CCN1CCN(c2nc(N)c([N+](=O)[O-])c(Nc3cccc(C)c3)n2)CC1	-19	?	?	.	2%	1
SMILES	CtBP-E1A inh	TDP1 cell CPT	DT40 TDP1 no CPT	IL1B secr inh	TDP1 inh	Six1-Eya2 blk
N#Cc1ccc(Oc2ccc(-c3cnc4ccccc4n3)cc2)cc1C#N	3	?	?	9	0%	-2
COc1ccc(CN(Cc2cc3cccc(C)c3n3nnnc23)C(=O)N2CCOCC2)cc1	.	16µM*	?	7	4%	-5
Cn1nc(C(C)(C)C)cc1C(=O)N1CCCCC1c1cc(C(=O)NCc2ccc(F)cc2)no1 (stereo not given)	0	21µM*	13µM*	-17	.	4
COC(=O)[C@]12CCCCC=C1N(CCc1ccc(OC)c(OC)c1)C(=O)[C@H](CC(=O)N1CCCC1)C2	-3	?	?	?	.	0
CCN1C(=NCc2cccc(C(F)(F)F)c2)N[C@@H](c2cccc(C(F)(F)F)c2)C(C(=O)OC)=C1C	.	4.5µM*	5µM*	.	.	.
O=C(/C=C/c1ccccc1)NC(NC(=S)Nc1cccc(O)c1)C(Cl)(Cl)Cl (stereo not given)	-12	?	18µM*	-117*	5%	?
COc1ccc2[nH]cc(/C=N/NS(=O)(=O)c3ccc(C)cc3)c2c1	-7	15µM*	13µM*	16	.	-8
Cc1cc(C(=O)Nc2cccc(-c3nc(CNC(=O)c4ccccc4C(F)(F)F)c(C)o3)c2)c(C)o1	.	?	21µM*	.	.	.
Cc1cccc(C(=O)N(Cc2nc3ccccc3c(=O)[nH]2)C2CCCC2)c1	0	?	26µM*	-19	-2%	2
COc1ccc(NC(=S)N2CCC(c3ccc(C)cc3)C2)cc1 (stereo not given)	-17	?	?	-17	.	-9
Nc1nc(Nc2ccccc2)nc(N2CCOCC2)c1[N+](=O)[O-]	-10	-26%	1%	-6	-1%	4
C/C(=N\NC(=O)c1ccc(F)cc1)c1cccc(NC(=O)c2ccco2)c1	23	-3%	-18%	?	8%	20
COc1ccc(CN2C(=O)CCC2(C)C(=O)NC2CCCC2)c(OC)c1 (stereo not given)	-2	16%	12%	19	-1%	10
CC(=O)Nc1ccc(-c2ccnc3c2CC(C(=O)Nc2cccc(Oc4ccccc4)c2)O3)cc1 (stereo not given)	-8	?	21µM*	?	.	-3
COc1cccc(C(=O)Nc2ccc(N3CCN(C(=O)c4cccs4)CC3)cc2)c1	3	2.3µM*	4.6µM*	-87*	.	-9
COc1ccc(/C=C/c2nc(-c3ccccc3)cc(=O)[nH]2)cc1	-3	-5%	-27%	-5	.	3
O=C(CCC1N=C2c3ccccc3N=C(SCc3ccc(F)cc3)N2C1=O)NCc1ccc(F)cc1 (stereo not given)	.	?	?	.	-4%	.
CCOC(=O)c1cc(-c2ccc(OC)cc2)n(CCC(=O)Nc2cccc(C(C)=O)c2)c1C	.	16µM*	15µM*	.	4%	.
COc1ccc(OC)c(CCNC(=O)CCC(=O)N2CCOc3ccc(C)cc32)c1	-9	23µM*	?	-23	.	-3
COc1ccc(-c2cc(C(=O)N3CC4(C)CC3CC(C)(C)C4)no2)cc1OC (stereo not given)	0	?	16µM*	-2	7%	14

Bioassay records: PubChem, National Center for Advancing Translational Sciences (NCATS)
